ATXN2 expr inh – reduces ATXN2 reporter expression in HEK-293 cells; actives 0.72% (n = 360,000); Potency, µM (doses to about 57 µM), without a hit: top-dose activity change, negative = inhibition, most hits filed as inhibitors; AID 1745845; HEK-293 ATXN2-luciferase reporter, luminescence, 24 h; further: on the % scale 0 is the no-effect control and ±100 the full control effect; nearly all actives have a fitted effect of over 55% in size
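ATXN2-luciferase reporter cells (luciferase flanked by upstream and downstream ATXN2 gene portions) were treated 24 h at 37 °C with compounds at up to 57 uM. SteadyGlo luminescence gave expression; GF-AFC fluorescence gave viability.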
Nrf2 inh – blocks Nrf2 signaling. A549 ARE-Fluc reporter, luciferase luminescence, 18-24 h. Potency, µM (highest dose often 46 µM), without a hit: at the top dose activity change, negative = inhibition, hits mostly inhibitors. actives 2.1% (n = 360,000). AID 504444; further: on the % scale 0 is the no-effect control and ±100 the full control effect; nearly all actives have a fitted effect of over 60% in size
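Nrf2 function is reported as luminescence of an ARE-controlled luciferase in A549 cells. Compounds were tested at several concentrations, and a CellTiter-Fluor read on the same wells flagged cytotoxicity.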
HepG2 tox – counter-screen for TGF-b inhibitors: cytotoxicity in HepG2 cells. Potency, µM (highest dose often 46.1 µM), inactives show top-dose activity change, negative = cytotoxicity, hits mostly cytotoxic. AID 588856. actives 0.76% (n = 410,000). HepG2 CAGA-GFP viability, ATP luminescence, 18 h
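CellTiter-Glo luminescence gave cytotoxicity after 18 hours at 37 degrees C. The cells were HepG2 CAGA-GFP in 1% FBS DMEM, stimulated with 500 pg/mL TGF-beta after compound addition. %Activity was normalised to no-cell wells (complete cell-killing) and DMSO (no toxicity), and curves were fitted and classified.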
S2 tox – viability counter-screen for ATXN expression inhibitors. S2 cells (HEK-293 line with an ATXN2-luciferase reporter) viability, CellTiter-Fluor protease fluorescence, 24 h. Potency, µM (series often up to 56.7 µM), usual class: cytotoxic. actives 0.49% (n = 400,000); further: nearly all actives have a fitted effect of over 40% in size
A549 tox – counter-screen for Nrf2 inhibitors: cytotoxicity in A549 cells; actives 0.16% (n = 390,000); Potency, µM (highest dose often 46 µM), for the others: top-dose activity change, negative = cytotoxicity, hits mostly inhibitors; A549 ARE-Fluc cells, CellTiter-Fluor viability, 18-24 h; further: on the % scale 0 is the no-effect control and ±100 the full control effect
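Cytotoxicity counterscreen: CellTiter-Fluor fluorescence was measured in A549 ARE_Fluc cells after 18-24 h of compound exposure in a concentration series. The subsequent BugLite luminescent read reports ARE-luciferase activity.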
TGFb inhibitor – TGF-b pathway inhibition; actives 1.2% (n = 410,000); Potency, µM (top dose mostly 46.1 µM), for inactives: top-dose activity, negative = inhibition, usual class: inhibitors; HepG2 CAGA-GFP TGF-b/SMAD3 reporter, GFP fluorescence, 18 h; TGF-beta stimulated, 500 pg/mL final; further: on the % scale 0 is the no-effect control and ±100 the full control effect; nearly all actives have a fitted effect of over 65% in size
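HEPG2 CAGA-GFP cells (1000/well, DMEM with 1% FBS) were pre-incubated 2 h at 37 degrees C, given compound by pin tool, then stimulated with TGF-beta at 500 pg/mL final for 18 h before per-cell GFP fluorescence imaging.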
Numbers without * were called inactive; i = inactive; ? = inconclusive; . = no result shown; [ ] = another dose, or the depositor's remark. Most compounds without a hit are left out; they make up all but 3.8% or so of the library. The call rests on the fitted dose curve; in most records, active means well fitted curve in the direction sought with a large enough effect; inconclusive means small, poorly fitted or top-dose-only effect, or another doubt; inactive means no such curve, though single readings can be large; an effect the other way counts as inactive or inconclusive. Potency means the concentration at half of the fitted maximal effect.

SMILES	ATXN2 expr inh	Nrf2 inh	HepG2 tox	S2 tox	A549 tox	TGFb inhibitor
CCOc1ccc(NC(=O)CN(C)C(=O)c2cc([N+](=O)[O-])ccc2N2CCOCC2)cc1OCC	9%	2%	-58%	i	-15%	-2%
Cc1ccccc1OCC(=O)N/N=C/c1ccc(N2CCOCC2)o1	-37%	-8%	-46%	i	-1%	13µM*
Cc1ccccc1OCC(O)Cn1c(=N)n(CCN2CCCCC2)c2ccccc21 (stereo not given)	.	-8%	16µM*	.	?	.
Cc1nc(NC(=O)c2ccccc2)sc1C	.	?	16µM*	i	3%	9%
CC(=O)Nc1ccc(-c2csc(NNC(=O)c3ccccc3)n2)cc1	.	13µM*	-2%	?	?	-11%
COC(=O)c1ccc(CNC(=O)c2coc3ccccc3c2=O)cc1	.	-2%	-11%	i	-7%	3%
Cc1ccc(S(=O)(=O)Nc2ccc(O)c3ncccc23)cc1	-29%	-6%	-56%	?	-14%	?
Fc1ccc(N2CCN(C(=S)NCC3CCCO3)CC2)cc1 (stereo not given)	-15%	-24%	0%	i	4%	-3%
COc1ccc(CCNC(=O)Cn2cc(S(=O)(=O)Cc3ccc(F)cc3)c3ccccc32)cc1OC	.	-19%	1%	.	-6%	0%
Cc1cccc(N(C)C(=O)CN(C)S(=O)(=O)c2ccc3[nH]c4c(c3c2)CCCC4)c1	0%	?	-24%	?	-11%	?
O=C(CN1C(=O)COc2ccc(S(=O)(=O)N3CCCCCC3)cc21)NCCc1ccccc1	.	-1%	-26%	.	-6%	-28%
COc1cc2c(cc1OC)CN(c1ccc(-c3ccccc3OC)nn1)CC2	?	18µM*	-21%	?	-5%	-18%
C=CCC[C@@H](Cc1ccc(F)cc1)C(=O)OC[C@@H]1CCCN1C(=O)[C@H](CC=C)CC(=O)N[C@H](CO)Cc1ccccc1	?	-26%	-109%	.	-14%	11µM*
CCCCOC(=O)c1ccc(NC(=O)c2ccc3c(c2)CCCN3S(C)(=O)=O)cc1	7.1µM*	?	-31%	?	6%	-10%
CCOc1ccccc1C(=O)Nc1ccc2nc3c(c(Nc4ccc(OC)c(OC)c4)c2c1)CCCC3	.	?	10µM*	.	?	?
CC(=O)N1CCN(c2ccc(NCc3cccc(C)c3)cc2)CC1	-6%	15µM*	-13%	i	-3%	-28%
CN1Cc2c(N3CCOCC3)nc3sc(C(=O)c4ccc(Br)cc4)c(N)c3c2CC1(C)C	?	?	10µM*	.	?	?
C=C(C)c1cccc(C(C)(C)NC(=O)Nc2ccc(OC)nc2)c1	-8%	?	-14%	i	12µM*	-12%
CC(Sc1nc(N)c2c3c(sc2n1)CSC(C)(C)C3)C(=O)Nc1ccccc1 (stereo not given)	-10%	18µM*	3%	?	?	?
c1ccc(-c2onc(-c3ccco3)c2-c2ccc3[nH]ccc3c2)cc1	-11%	?	-40%	i	1%	14µM*
CCN(CC)CCOC(=O)/C=C/c1ccccc1	.	4%	-18%	i	11%	-15%
COc1ccc(CN(C)S(=O)(=O)c2nnc(NC(=O)c3cccc(F)c3)s2)cc1	-6%	2%	-30%	i	-2%	?
CCOc1ccc(NC(=O)CC2C(=O)N(c3ccccc3)C(=O)N2C2CCCCC2)cc1 (stereo not given)	3%	-12%	-12%	i	-4%	-16%
O=C(CCSc1nnc(-c2ccncc2)o1)Nc1cccc(Cl)c1	-9%	21µM*	9%	i	-4%	36%

Screening data: PubChem, National Center for Advancing Translational Sciences (NCATS)
